Experimental findings from PubChem BioAssay AID651784 (National Center for Advancing Translational Sciences (NCATS), 2012) are described below.

Results filed as inconclusive are left out. Activity calls are given as the source filed them. Calls come from the whole dose curve; as a rule, active = well fitted inhibition curve with a large enough effect; inconclusive = small, poorly fitted or top-dose-only effect; inactive = no such curve, though single readings can be large or run the other way.
Potency is the fitted concentration of half-maximal effect.

The experiment is described as follows: Acumen qHTS Assay for Inhibitors of the mTORC1 Signaling Pathway in MEF (Tsc2-/-, p53-/-) Cells: Hit Validation.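 For activity change, negative = inhibition: cells exposed to compound for 24 hours; plate controls were DMSO for no effect and 7.5 nM rapamycin control for full effect.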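 Note: phospho-rpS6 Ser235/236 immunofluorescence normalized to propidium iodide cell count; nearly all actives have a fitted effect of over 65% in size.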 Conditions: Acumen imaging; activity change, negative = inhibition: at 37.3 µM (top of the series). (Quantitative high-throughput screening tests each substance at several concentrations.)
For the compound `O=S(=O)(NCC(c1ccco1)N1CCN(c2ccc(F)cc2)CC1)c1ccccc1` (stereo unspecified), the activity change, negative = inhibition was 12.9%.

For the compound `COc1ccccc1CNC(=O)CCCn1c(=O)c2cccn2c2ccccc21`, the activity change, negative = inhibition is -1.89%.

With `CCOc1ccc(NC(=O)N(Cc2c[nH]c3ccccc23)C2CCCCCC2)cc1`, the activity change, negative = inhibition is -15.9%.

Take `Cc1cccc(-n2nnnc2S(C)(=O)=O)c1`: the activity change, negative = inhibition was -92%.

As to `CN1CCN(C(CNC(=O)C(=O)Nc2cccc(Cl)c2)c2ccc3c(c2)OCO3)CC1` (stereo unspecified), the activity change, negative = inhibition was -4.53%.

In the case of `Cc1ccc(C(=O)c2cn(CC(=O)NCc3ccccc3Cl)c3nc(C)ccc3c2=O)cc1`, the activity change, negative = inhibition was -14.2%.

Turning to `Cc1ccc2c(c1)C(=O)C(=O)N2Cc1ccc(OC(C)C)cc1`, the Potency was 0.0736 µM (active).

Consider `CCN1CCOC(=O)C1CC(=O)Nc1cccc(OC)c1` (stereo unspecified), for which the activity change, negative = inhibition is -21.3%.

With `Cc1ccc2oc(-c3ccc(Cl)cc3)c(O)c(=O)c2c1`, the activity change, negative = inhibition was -44.5%.

As to `Cc1ccc(-c2nn(C)c(=O)c3ccccc23)cc1S(=O)(=O)NCCCN(C)C`, the activity change, negative = inhibition was found to be 5.39%.

Take `CCC(C)S(=O)(=O)c1oc(-c2cccs2)nc1S(=O)(=O)c1ccccc1` (stereo unspecified): the Potency is 0.927 µM (active).

On to `CC(C)OCc1cc(CN2CCN(c3cccc(C(F)(F)F)c3)CC2)c(O)c2ncccc12`, for which the Potency was 11.7 µM (active).

With `COc1ccc(OCC(=O)NCc2ccc3c(c2)CCN3C(=O)c2ccccc2)cc1`, the Potency was 16.5 µM (active).

Take `CCOc1ccc(N(Cc2ccccc2)C(=O)c2nc(S(C)(=O)=O)ncc2Cl)cc1`: the Potency was 2.93 µM (active).

On to `COc1ccc(-c2ccc(CCC(=O)O)n2-c2cc(Cl)ccc2O)cc1`, for which the activity change, negative = inhibition is -7.48%.

In the case of `Cc1c(C(=O)OC2CCC(C)CC2)[nH]c2c1C(=O)CC(c1ccc(F)cc1)C2` (stereo unspecified), the Potency is 1.04 µM (active).
